ChEMBL document CHEMBL1157539, “Thousands of chemical starting points for antimalarial lead identification” (Nature, 2010)
Where “and” joins values, the source holds several entries; their conditions need not be identical. Identical values can stand only once.

Tests used:
Format in all cases: functional
[1] = tested on: Plasmodium falciparum; assay: GSK_TCMDC: Inhibition of Plasmodium falciparum 3D7 in whole red blood cells, using parasite LDH activity as an index of growth. Test compounds present at 2uM
[2] = tested on: Plasmodium falciparum; assay: GSK_TCMDC: Inhibition of Plasmodium falciparum Dd2 in whole red blood cells, using parasite LDH activity as an index of growth. Test compounds present at 2uM
[3] = tested on: HepG2; assay: GSK_TCMDC: Percent inhibition of human HepG2 cell line. Test compounds present at 10uM.

Structure (SMILES) | Inhibition [1] | Inhibition [2] | Inhibition [3]
CCOC(=O)C1=C(C)NC2=C(C(=O)C(C(=O)OC)C(C)C2)C1c1cc(Br)c(OCC)c(OC)c1 (centres undefined) | 100% | 99% | 8%
CNC(=O)CNC(=O)COc1cccc2ccccc12 | 98% | 0% | 3%
CCOC(=O)[C@H](Cc1cccc2ccccc12)NC(=O)[C@H](CCC(=O)OC(C)(C)C)NC(=O)c1ccc(N(C)Cc2cnc3nc(N)nc(N)c3n2)cc1 | 93% | 96% | 66%
CC(C)CCN1CCC(Oc2ccc(NC(=O)c3ccco3)cc2Cl)CC1.O=C(O)C(F)(F)F | 95% | 93% | 1%
COc1ccc(CCN2CC[C@H](Nc3nc(-c4ccc(F)c(F)c4)nc4ccccc34)C2)cc1S(N)(=O)=O.Cl | 99% | 64% | 18%
CCn1c(SCc2ccc(F)cc2)nc2sc3c(c2c1=O)CCN(C)C3 | 95% | 81% | 2%
Cc1ccc(Nc2nc(N/N=C/c3cccc([N+](=O)[O-])c3)nc(Nc3ccccc3)n2)c(C)c1 | 91% | 97% | 9%
CC1CN(c2cnn(C/C=C/c3ccc(NC(=O)c4ccc5nonc5c4)cc3)c(=O)c2Cl)CC(C)N1.O=C(O)C(F)(F)F (centres undefined) | 94% | 35% | 71%
CCC1CN(S(=O)(=O)c2ccc3c(c2)NC(=O)CC(=O)N3)c2cc(Cl)ccc2O1 (centres undefined) | 99% | 65% | 0%
OC(CN(Cc1ccccc1)Cc1ccccc1)Cn1c2ccc(Cl)cc2c2cc(Cl)ccc21 (centres undefined) | 89% | 95% | 5%
Nc1nc(N)c2cc(NC(=O)c3ccc(Cl)c(Cl)c3)ccc2n1 | 100% | 83% | 100%
Cc1ccc(-c2nc3cc(NC(=O)c4ccc([N+](=O)[O-])o4)ccc3o2)cc1Cl | 100% | 97% | 24%
CC1CN(c2cnn(Cc3cccc(NC(=O)Nc4ccc(-c5ccccc5)cc4)c3)c(=O)c2Cl)CC(C)N1.O=C(O)C(F)(F)F (centres undefined) | 100% | 67% | 6%
C=C[C@H]1CN2CC[C@H]1C[C@H]2[C@H](O)c1ccnc2ccc(OC)cc12.Cl [QUININE HYDROCHLORIDE] | 99% and 100% | 79% and 99% | 13% and 0%
O=C(NCCCc1ccccc1)c1csc(C2CCCN(C(=O)c3ccc(O)c(-c4ccccc4)c3)C2)n1 (centres undefined) | 97% | 97% | 5%
O=C(Nc1ccc(Cl)cc1)Nc1ccc(-c2ccc(-c3nc4ccccc4[nH]3)cc2)cc1 | 100% | 99% | 47%
O=C(Nc1ccc(Cl)cc1)c1ccc(CN2CCCN(Cc3cccc(O)c3)CC2)cc1.O=C(O)C(F)(F)F | 100% | 69% | 52%
COc1ccc(-c2ccc(NC(=O)c3ccc(Cl)cc3)cc2)cc1CN(C)CCN(C)C.O=C(O)C(F)(F)F | 97% | 61% | 37%
CCOc1cc(C)ccc1C1CCN(CCCCNC(=O)c2ccc(-c3ccc(Cl)cn3)cc2)CC1.Cl | 94% | 8% | 19%
CN(CCCc1c[nH]c2ccccc12)CCC1CCC(NC(=O)/C=C/c2ccc(Cl)c(Cl)c2)CC1 (centres undefined) | 99% | 63% | 38%

Structure (SMILES) | Inhibition [1] | Inhibition [2] | Inhibition [3]
Cc1cccc2nc(-c3cccc(-c4cccc(NC(=O)CN5CCN(C)CC5)c4)c3)[nH]c12 | 100% | 99% | 76%
Nc1ncnc2cc(-c3cccc(S(N)(=O)=O)c3)sc12 | 98% | 99% | 13%
COc1ccc(CN(C)CCCc2ccc(NC(=O)c3cc4ccccc4[nH]3)cc2)cc1OC.O=C(O)/C=C/C(=O)O | 97% | 31% | 39%
Cc1ccc(C(=O)Nc2cccc(-c3ccc(N4CCN(C)CC4)nn3)c2)cc1[N+](=O)[O-] | 99% | 40% | 32%
CCCC(C)Nc1nc(C)cc(N[C@@H](CC(C)C)C(=O)NCc2ccc(C)cc2)n1.O=C(O)C(F)(F)F (some centres undefined) | 98% | 51% | 16%
COc1ccc(-c2ccc(NC(=O)c3cccc(C#N)c3)cc2)cc1CN1CCCC(C(N)=O)C1.O=C(O)C(F)(F)F (centres undefined) | 98% | 44% | 12%
CCOc1ccc(N2CCN(CCCCNC(=O)c3ccc(NC(=O)c4ccc(Cl)cc4)cc3)CC2)c(OCC)c1 | 100% | 65% | 36%
O=C(NCc1cccc(C(F)(F)F)c1)C(c1cc2ccccc2o1)N1CCN(C(c2ccccc2)c2ccccc2)CC1 (centres undefined) | 91% | 80% | 0%
CS(=O)(=O)N1CC2(CCN(CCC(NC(=S)Nc3ccccc3)c3ccc(Cl)c(Cl)c3)CC2)c2ccccc21 (centres undefined) | 98% | 80% | 24%
O=C(O)C(F)(F)F.O=c1ccc2ccc(F)c3c2n1CC3CN1CCC(NCc2ccc(-c3cccc(Cl)c3)nc2)CC1 (centres undefined) | 96% | 33% | 16%
Cc1ccc(CN2CCN(Cc3cccc(NC(=O)c4ccc5ccccc5c4)c3)CC2)cc1C.O=C(O)C(F)(F)F | 89% | 23% | 62%
CC(C)(C)NCCN(Cc1ccc(-c2ccc(C(F)(F)F)cc2)cc1)C(=O)Cn1c(CCc2cccc(F)c2F)nc(=O)c2ccccc21 | 99% | 68% | 46%
COc1ccc(C(C(=O)NC2CCN(C[C@H](O)c3ccnc4ccc(OC)cc34)CC2)N2CCN(c3ccc(Cl)c(Cl)c3)CC2)cc1 (some centres undefined) | 100% | 79% | 12%
Cc1ccoc1C(=O)Nc1cccc(-c2cccc(-c3nc4cccc(C)c4[nH]3)c2)c1 | 100% | 79% | 17%
Cc1c(Oc2ccc(-n3ccnc3)cc2)ncnc1N1CCC2(CC1)CNCc1ccccc12.O=C(O)C(F)(F)F | 95% | 58% | 26%
COc1ccc(CN2CCC2=O)c(OC)c1 | 98% | 96% | 0%
CCCCN(CCCC)CCOc1cc2c(cc1OC)CCN2C(=O)/C=C/c1ccccc1Cl.Cl | 87% | 31% | 13%
COc1ccc2nccc([C@@H](O)CN3CCC(NC(=O)c4ccc5cc[nH]c5c4)CC3)c2c1.CS(=O)(=O)O | 91% | 23% | 21%
Cl.N=c1n(Cc2ccccc2)c2ccccc2n1CC(O)c1ccc(Cl)cc1 (centres undefined) | 96% | 75% | 26%
CC(Nc1ccnc2cc(Cl)ccc12)c1ccc(S(N)(=O)=O)cc1 (centres undefined) | 96% | 21% | 5%

Structure (SMILES) | Inhibition [1] | Inhibition [2] | Inhibition [3]
Cc1cccc2nc(-c3ccc(-c4ccc(NC(=O)Nc5cccc(C#N)c5)cc4)cc3)[nH]c12 | 100% | 100% | 28%
CS(=O)(=O)Nc1cccc(-c2cnc3[nH]cc(-c4ccc(CN)cc4)c3c2)c1 | 98% | 95% | 27%
Cc1noc(C)c1-c1ccc(C(=C2CCCCCC2)c2ccc(O)cc2)cc1 | 100% | 96% | 0%
COC(=O)c1ccccc1COc1ccc(CC2(NC(=O)[C@H](Nc3ccc(C#N)c4ccccc34)C(C)(C)C)CCCC2)cc1 | 95% | 82% | 1%
COc1ccc2nccc(N/N=C/c3ccccc3[N+](=O)[O-])c2c1 | 100% | 100% | 67%
O=C(NCCCCN1CCN(c2cccc3c2CCCC3)CC1)c1ccc(NC(=O)c2ccc(Cl)cc2)cc1 | 100% | 85% | 35%
COc1ccc(N2C(=O)C3C(C2=O)C2(C)c4ccccc4C3(C)c3ccccc32)c([N+](=O)[O-])c1 (centres undefined) | 99% | 54% | 11%
O=C(Cc1ccc(-c2ccccc2)cc1)N[C@H]1CCN(Cc2ccc(OCCCN3CCCCC3)cc2)C1 | 99% | 27% | 36%
N#Cc1cnc(Nc2ccc(Oc3ccccc3)cc2)nc1Nc1cccc(S(N)(=O)=O)c1 | 96% | 86% | 74%
N#Cc1ccc(N/C(=N\c2ccccc2Cl)NC2CCN(Cc3ccccc3)CC2)c(O)c1 | 100% | 97% | 31%
CS(=O)(=O)N1CC2(CCN(CCC(NC(=O)/C=C/c3ccccc3)c3ccc(Cl)c(Cl)c3)CC2)c2ccccc21 (centres undefined) | 97% | 55% | 18%
COc1cc(-c2nnc(SCC(=O)Nc3cc(C)on3)n2C)cc(OC)c1O | 89% | 2% | 2%
CCc1ccc(NC(=O)N(CCCN2CCN(C)CC2)Cc2csc(-c3ccc(CNCc4ccccc4)cc3)n2)cc1.O=C(O)C(F)(F)F | 99% | 80% | 17%
Cc1cc(NCCc2ccc(O)cc2)nc(NCC(c2ccccc2)c2ccccc2)n1 | 100% | 77% | 22%
c1nc(CCNc2nc(Nc3ccc4c(c3)OCO4)nc(NC3CCCC3)n2)c[nH]1 | 80% | 0% | 0%
CCN(CC)Cc1cc(Nc2ccnc3cc(Cl)ccc23)ccc1O.Cl.Cl.Cl | 100% | 99% | 0%
CC1CCCN(S(=O)(=O)c2ccc(NC(=O)c3cc(-c4ccccc4O)n[nH]3)cc2)C1 (centres undefined) | 93% | 49% | 12%
Cc1nc(-c2cccc(Nc3nccc(NCC(O)c4cccc(F)c4)n3)c2)cs1 (centres undefined) | 98% | 59% | 39%
